SMILES strings stand for the structures. About 6,800 (1.8%) of roughly 370,000 compounds were called active. The full list was thinned out, with actives kept by preference. Unmarked numbers belong to inactive results.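 Rule for the calls: active = activation above a cutoff set at the mean of all screened compounds plus 3 SD (cut at about 10% in these data); inactive = the rest.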

Drawing on PubChem BioAssay AID687014 (The Scripps Research Institute Molecular Screening Center, 2013), this text covers activation for 93 molecules.

This experiment has as its system Nuclear hormone receptor DAF-12 (Heterodera glycines), GAL4 fusion. As to the kind of experiment: hgDAF-12 GAL4 fusion reporter activation – cell-based, luminescence, HEK293, UAS-luciferase, primary screen (AID 687014).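 Note: 0% = DMSO wells and 100% = sodium butyrate wells.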 The conditions noted are these: HEK293 GAL4-hgDAF12 UAS-luciferase reporter, agonist luminescence; at 6.8 µM; stronger effect = higher value; normalized to butyrate control.
For `CCOC(=O)c1cc(-c2ccc(Cl)s2)nc2c1c(C)nn2C`, the activation was -0.72%.

For the molecule `COC(=O)[C@]12C[C@H](CC(=O)N3CCOCC3)C(=O)N(Cc3ccc(Cl)cc3Cl)C1=C[C@H](COCc1ccccc1)O[C@@H]2C`, the activation was -2.38%. Regarding `Cc1ccc(Cn2cc(COC(=O)N(C)Cc3ccccc3)nn2)cc1`, the activation was 0.1%. Next, `O=C(NC(=S)Nc1ccccc1C(=O)O)c1ccc(-c2ccc(Br)cc2)o1`: -2.39%. Take `Cc1nc2nc[nH]n2c(=O)c1C/C=C/c1ccccc1`: the activation is -0.77%.

Consider `COc1ccc(NC(=O)COC(=O)c2ccncc2)c(OC)c1`, for which the activation is -1.12%. On to `O=C(CSc1nnc(-c2ccccn2)n1-c1ccccc1)Nc1ccc2cn[nH]c2c1`, for which the activation is 6.78%. For the molecule `NC(=O)c1nnsc1-c1ccc(-c2snnc2C(N)=O)cc1`, the activation is 2.87%. For the molecule `COCC(=O)N[C@@H]1C[C@@H]2O[C@@H](CO)CC[C@@H]2O[C@@H]1CCc1ccc(-c2ccccc2)cc1`, the activation was 2.02%. Take `COc1ccc(Cn2cc(COC(=O)N(C)Cc3ccccc3)nn2)cc1`: the activation was 2.67%. Turning to `CCCNC(=O)CCc1c(C)nc2c(c(C)nn2-c2ccc(C)cc2)c1C`, the activation is -0.59%. Turning to `CCOC(=O)N1CCN(c2cc(C)c([N+](=O)[O-])cc2F)CC1`, the activation was 4.66%. Regarding `O=C(NC1CCCCCC1)C1CCN(C(=O)c2ccc(Cl)cc2)CC1`, the activation was -2.28%. As to `CCC1([N+](=O)[O-])COC(c2ccc(C(C)C)cc2)OC1` (stereo not drawn), the activation is 12.9% (active). In the case of `COc1cccc(N(C)C(=O)[C@@H](C)[C@@H](O)c2ccc3ccccc3c2)c1`, the activation is -0.12%. As to `COc1ccc(/C=C2/C(=O)OCc3cc(OC)c(OC)cc32)c(OC)c1`, the activation is -3.92%. As to `Cc1ccc(-c2nc3ccc(Br)cn3c2Cc2ccccc2C(F)(F)F)cc1`, the activation was 12.4% (active). Next, `COc1ccc(CSc2nnc(SCC(=O)Nc3ccccc3C(F)(F)F)s2)cc1`: -0.44%; `Cc1c(Cl)cccc1NC(=S)NCC(O)c1ccccc1` (stereo not drawn): 0.77%. In the case of `Cc1cccc(OCC(=O)OCC(=O)Nc2ccc(Cl)cn2)c1`, the activation was 0.27%.

Take `O=C(CNC(=O)c1ccccc1F)c1ccc(Br)cc1`: the activation is 11.4% (active). Regarding `COc1ccc(C2Nc3ccccc3C(=O)N2c2ccc(Cl)cc2)cc1Cn1cc([N+](=O)[O-])cn1` (stereo not drawn), the activation is 15.2% (active).

Consider `COc1ccccc1C(=O)N1O[C@]23C=C[C@]14C[C@@H](O)CC[C@]4(C)C2CC[C@]1(C)[C@@H]([C@H](C)/C=C/[C@H](C)C(C)C)CC[C@H]13` (stereo partly drawn), for which the activation is -1.48%. With `C[C@@H]1ON(C)[C@H]2C[C@H]3c4cc(N5CCOCC5)ccc4CCN3C[C@@H]12`, the activation is -4.54%. For `CCCCNC(=O)C[C@H]1C(=O)N(Cc2ccc(OC)cc2)C2=CCCC[C@@]21C(=O)OCC`, the activation was -2.38%. On to `CCCCn1c(N)c(N(CC(C)C)C(=O)CSc2ccc([N+](=O)[O-])cc2)c(=O)[nH]c1=O`, for which the activation was 2.08%.

As to `O=[N+]([O-])c1ccc2oc(-c3cccc(O)c3)nc2c1`, the activation was 19.1% (active). `Cc1c(Cl)c([N+](=O)[O-])nn1Cc1ccc(C(=O)N/N=C\c2cc(Cl)ccc2O)o1`: the activation was 0.23%. With `COC(=O)C1=C(C)N(Cc2ccc(C(F)(F)F)cc2)C(=NCc2ccccc2)NC1c1ccccc1C(F)(F)F` (stereo not drawn), the activation was 1.9%.

Regarding `Cc1cc(C)cc(NC(=O)N2CCC(N(C)CCC(C)C)CC2)c1`, the activation was 3.99%. For the molecule `O=C(CNC(=O)c1ccc2ccccc2c1)Nc1ncccc1O`, the activation was 4.2%. In the case of `CC1(C(=O)Nc2cccc(Oc3ccccc3)c2)CCN1Cc1ccccc1Cl` (stereo not drawn), the activation was -0.38%. Regarding `CC1=C(C(=O)NC2CC(C)(C)Cc3c2cnn3-c2ccc(C)cc2)OCCO1` (stereo not drawn), the activation was -2.28%. For the molecule `CC(=O)c1cc(C#N)c(SCC(=O)Nc2nccs2)nc1C`, the activation was 8.08%. Consider `Cc1cccc(OCC(=O)Nc2ccccc2F)c1`, for which the activation is 11.4% (active). As for `Cc1ccc(NC(=O)c2oc(=O)c3ccccc3c2-c2ccccc2)c(C)c1`, the activation was 2.59%. Take `NS(=O)(=O)c1ccc2nc(NC(=O)CS(=O)(=O)c3ccc(F)cc3)sc2c1`: the activation was 2.11%. On to `O=C(CSc1nnc(-c2ccco2)o1)NCC(=O)c1ccccc1`, for which the activation was -1.52%. On to `C[C@@H](NC(=O)c1ccccc1OCC(=O)Nc1ccc(I)cc1)C(=O)N(C)Cc1ccccc1`, for which the activation is -2.59%. As for `CCCCNc1ccc(C(=O)Nc2cccc(C)n2)cc1[N+](=O)[O-]`, the activation is 1.4%. Under `FC(F)(F)c1cccc(Cn2ccc3ccc(-c4ccc5ccn(Cc6ccccc6)c5c4)cc32)c1` stands -0.72%; under `N#Cc1ccsc1NC(=O)CN1CCCCC1`, -0.08%; under `CN(C)c1ccc(C=C2C(=O)OC3(CCCC3)OC2=O)cc1`, 11.1% (active). On to `CC(=O)Nc1nc2ncccn2c1-c1ccc(C(F)(F)F)cc1`, for which the activation is 0.34%. Under `CCOc1ccc(OCc2ccc(C(=O)N(C)c3ccccc3)o2)cc1` stands -0.02%; under `Nc1ccc(C(=O)Nc2ccccc2N)cc1`, 66.9% (active); under `O=S1(=O)c2c(cccc2N2CCCC2)O[C@H](COCc2ccccc2)CN1C1CC1`, -1.8%. On to `CC(=O)Nc1cnc(-c2ccc(O)cc2C)cn1`, for which the activation is 0.71%.

`CC1CCN(c2ccc(-c3ccc(NC(=O)c4ccco4)cc3)nn2)CC1`: the activation was 7.1%.

As for `O=C(NC1CCC1)c1ccc(C#CC2CC2)cn1`, the activation is 14.1% (active).

As for `CCOC(=O)C1=C(C)c2ccccc2OC1C(=O)OCC` (stereo not drawn), the activation is 12.1% (active). Under `CCCOc1ccc(Oc2c(Cl)cnn(Cc3cccc4ccccc34)c2=O)cc1` stands -0.9%; under `C=CCN1C(=O)[C@H](CC(=O)N2CCN(C(=O)OCC)CC2)[C@@]2(C(=O)OCC)CCCC=C12`, 0.53%. Regarding `N#CCC[C@H]1CC[C@]2(CCCN(Cc3ccc(Cl)cc3)C2)O1`, the activation was -2.81%. Turning to `CCC(C)(C)C1CCC(=NNC(=O)c2ccc(Br)o2)CC1` (stereo not drawn), the activation is 7.56%.

For `CCCc1cc(=O)[nH]c2nnc(SCC(=O)Nc3nnc(SCC)s3)n12`, the activation is 1.68%. For the molecule `CCn1c2ccccc2c2cc(NC(=O)CSc3nnc(-c4ccccc4)n3-c3ccc(C)cc3)ccc21`, the activation is 1.54%.

Regarding `Cn1c(=NC(=O)c2ccco2)sc2cccc(F)c21`, the activation was 20.1% (active).

On to `O=C(OC12CCCN(C1)/C(=C/c1cccnc1)C2)C1CCCC1` (stereo not drawn), for which the activation is -3.6%.

With `CN1C[C@]2(C=C3CCCCC3n3c(=O)n(-c4ccccc4)c(=O)n32)N=C1NC(=O)c1ccccc1` (stereo partly drawn), the activation was 2.4%.

As for `O=C(O)C1CCCN1S(=O)(=O)c1ccc(Br)cc1` (stereo not drawn), the activation is 0.88%.

In the case of `Cc1nc(N2CCOCC2)sc1C(=O)NN`, the activation was -4.56%. As to `Cn1c(-c2ccc(C(=O)c3ccccc3)s2)nc2ccccc21`, the activation is 13.5% (active).

For `CC(CO)N1CCS(=O)(=O)CC1` (stereo not drawn), the activation was 0.38%. For `C=CCN1C(=O)[C@@H](CC(=O)N2CCN(C(=O)OCC)CC2)[C@]2(C(=O)OCC)CCCCC/C=C/12`, the activation was -0.26%. Take `Cc1cccc(-n2c(O)c(C=Nc3ccccc3N)c(=O)[nH]c2=O)c1`: the activation was 14.9% (active). Next, `O=C(Nc1nnc(-c2ccc(Cl)cc2)o1)c1ccccc1Br`: 3.84%; `CCOC(=O)c1cn[nH]c1NC(=S)Nc1ccccc1`: 15.5% (active); `CC1CCN(C(=O)c2ncn3c2C(=O)N[C@@H](C)C3)CC1`: 0.1%. `CCCOc1ccc(C(=O)NCCc2ccccc2)cc1`: the activation is 18.9% (active). On to `O=C(OCCN1CCOCC1)C1(c2ccccc2)CCCCC1`, for which the activation was -2.44%. On to `Cc1cnc(NC(=O)Cn2cnc3c2c(=O)n(C)c(=O)n3C)s1`, for which the activation is -0.21%. Under `O=C(Nc1ccc(Br)cc1)OCCN1C(=O)CCC12CCC(c1ccccc1)CC2` (stereo not drawn) stands -0.22%; under `C=CCN(Cc1ccc2c(c1)OCO2)C(C#CC1CC1)C(C)(C)C` (stereo not drawn), 0.18%; under `O=C(O)c1ccc2c(c1)C(=O)N(c1ccc(/C=C/C(=O)c3ccccc3)cc1)C2=O`, 14.1% (active).

Turning to `COc1ccc(Nc2ncc(F)c(N3CCOCC3)n2)cc1`, the activation is 18.6% (active). Next, `Cn1nc(-c2ccccc2)c(CSc2cccc(Cl)c2)c1Cl`: -1.11%; `CCc1ccc(C2=CC(=O)CC(C)(C)C2=O)cc1`: -0.49%; `CNC(=S)N1N=C(c2ccccc2)CC1c1ccc(Br)cc1` (stereo not drawn): -1.01%. Under `Cc1ccc(C(=O)N(Cc2ccccn2)CC2CCCO2)cc1` (stereo not drawn) stands -3.33%; under `O=C(Nc1cccc(C(=O)O)c1)/C(=C\c1ccccc1)NC(=O)c1ccc(Br)o1`, 1.1%. Next, `COc1ccc(NC(=O)c2ccc(OC)cc2)cc1`: 14.9% (active); `CCCCCCCCN1C(=O)[C@@H](CC(=O)N2CCN(C(=O)OCC)CC2)C[C@@]2(C(=O)OC)C1=C[C@H](C1CCCC1)O[C@@H]2C`: -1.38%. As for `COCCCNC(=O)C[C@H]1C[C@@]2(C(=O)OC)C(=C[C@H](C(C)(C)C)O[C@@H]2C)N(Cc2ccc3c(c2)OCO3)C1=O`, the activation was 1.15%.

On to `COc1ccc(C(=O)N/N=C(\C)CC(=O)Nc2ccc(Cl)cn2)cc1`, for which the activation is 0.32%. Next, `Cc1ccc(NC(=O)C2(N3CCC3=O)CCCCC2)cc1`: -1.36%; `C=CCN1C(C(=O)OC)CN(Cc2cn(Cc3ccccc3)nn2)CCS1(=O)=O` (stereo not drawn): 0.93%; `CC(C)c1ccc(C=NNc2ccc([N+](=O)[O-])cn2)cc1`: 16.8% (active). For the molecule `O=C(c1cc(-c2cccs2)on1)N1CCCCC1`, the activation is 10.8% (active). With `CCOc1cc(C(=O)N2CCc3cc(OC)c(OC)cc3C2)ccc1OC(F)F`, the activation was -2.99%. In the case of `O=C(Nc1ccccc1)N1CCN(Cc2nc3ccccc3c(=O)[nH]2)CC1`, the activation was 3.62%. Turning to `O=C1Nc2ccccc2C1=NN=Cc1ccco1`, the activation was 0.84%. With `Cc1cccc(N2C(=O)SC(N(CC(=O)O)c3cccc(C)c3)C2=O)c1` (stereo not drawn), the activation was 2.06%.
